Laboratory results reported in PubChem BioAssay (NCI).
The panel holds about 83,000 compounds, 20% with a hit somewhere; the sample as a whole holds those more often.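 Cell lines were cultured in 96-well plates, exposed to a single compound concentration, and assessed for percent growth 48 hours later.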 Active and inactive are the calls of the source. How the source made its calls: active means growth percent below 10; inactive means the rest.

Tests used:
Experiment in all cases: NCI-60 one-dose screen, 48 h (100 = growth as untreated, 0 = no growth, -100 = all killed)
Conditions in all cases: 10 µM unless noted
HCT-15 colon = system: HCT-15 colon
HT29 colon = system: HT29 colon
SNB-75 CNS = system: SNB-75 CNS
SNB-19 CNS = system: SNB-19 CNS
U251 CNS = system: U251 CNS
PC-3 prostate = system: PC-3 prostate
SK-MEL-5 melanoma = system: SK-MEL-5 melanoma
UACC-62 melanoma = system: UACC-62 melanoma
LOX IMVI melanoma = system: LOX IMVI melanoma
SK-MEL-28 melanoma = system: SK-MEL-28 melanoma
EKVX NSCLC = system: EKVX NSCLC
SN12C renal = system: SN12C renal
UO-31 renal = system: UO-31 renal
TK-10 renal = system: TK-10 renal
ACHN renal = system: ACHN renal
A498 renal = system: A498 renal
CCRF-CEM leukemia = system: CCRF-CEM leukemia
MOLT-4 leukemia = system: MOLT-4 leukemia
CAKI-1 renal = system: CAKI-1 renal

Measured: growth

CC[C@H](Nc1ncnc2nc[nH]c12)c1nc2cccc(F)c2c(=O)n1-c1ccccc1
inactive: HCT-15 colon 88.9% | HT29 colon 50.4% | SNB-75 CNS 25.8% | SNB-19 CNS 71.5% | U251 CNS 77% | PC-3 prostate 50.9% | SK-MEL-5 melanoma 80.2% | UACC-62 melanoma 39.1% | LOX IMVI melanoma 74.6% | SK-MEL-28 melanoma 69.3% | EKVX NSCLC 80.1% | SN12C renal 51.6% | UO-31 renal 31.3% | TK-10 renal 17.4% | ACHN renal 41.5% | CCRF-CEM leukemia 52.3% | MOLT-4 leukemia 62.2%
active: A498 renal -14.3%

CCNC(=O)C#Cc1ccc2c(C(=Nc3ccc(CN(C)C)cc3)c3ccccc3)c(O)[nH]c2c1
inactive: HCT-15 colon 27.7% | SNB-19 CNS 29.5% | U251 CNS 22.4% | PC-3 prostate 44.4% | SK-MEL-5 melanoma 17% | EKVX NSCLC 49% | SN12C renal 36.5% | TK-10 renal 25.7% | ACHN renal 35.6% | CCRF-CEM leukemia 17.3% | MOLT-4 leukemia 10.9%
active: HT29 colon -40% | SNB-75 CNS 3.23% | UACC-62 melanoma -32.5% | LOX IMVI melanoma -75.7% | SK-MEL-28 melanoma -11.6% | UO-31 renal 8.22% | A498 renal -40.3%

Cc1cc([C@@H](C)Nc2ccccc2C(=O)O)c2nc(N3CCOCC3)cc(=O)n2c1
active: SNB-75 CNS -19.5% | A498 renal -36.7%
inactive: HCT-15 colon 44.5% | HT29 colon 35.9% | SNB-19 CNS 52.8% | U251 CNS 55.4% | PC-3 prostate 30.5% | SK-MEL-5 melanoma 52.5% | UACC-62 melanoma 14% | LOX IMVI melanoma 30.1% | SK-MEL-28 melanoma 43.9% | EKVX NSCLC 61.7% | SN12C renal 44.1% | UO-31 renal 15.7% | TK-10 renal 42.6% | ACHN renal 46.3% | CCRF-CEM leukemia 23.5% | MOLT-4 leukemia 20.6%

CC(C)(C)OC(=O)N1CCC(O)[C@@H](O[Si](c2ccccc2)(c2ccccc2)C(C)(C)C)[C@H]1/C=C/c1ccccc1 (some centres not stated)
inactive: HCT-15 colon 41.1% | HT29 colon 37.9% | SNB-75 CNS 46.8% | SNB-19 CNS 58.5% | U251 CNS 44.4% | PC-3 prostate 14% | SK-MEL-5 melanoma 30.2% | UACC-62 melanoma 57.1% | LOX IMVI melanoma 61.4% | SK-MEL-28 melanoma 65.1% | EKVX NSCLC 40.7% | SN12C renal 73% | UO-31 renal 39.1% | TK-10 renal 66.1% | CAKI-1 renal 45.3% | A498 renal 68.2% | CCRF-CEM leukemia 46.4% | MOLT-4 leukemia 28%

Cc1cc(Nc2ncnc3ccc(NC4=NC(C)(C)CO4)cc23)ccc1Oc1ccn2ncnc2c1
inactive: HCT-15 colon 47.9% | SNB-75 CNS 39% | SNB-19 CNS 44.3% | U251 CNS 36.2% | PC-3 prostate 41.3% | SK-MEL-5 melanoma 19.2% | UACC-62 melanoma 14.3% | LOX IMVI melanoma 11.2% | SK-MEL-28 melanoma 12.9% | EKVX NSCLC 41.6% | SN12C renal 33.1% | UO-31 renal 14.9% | ACHN renal 21.1% | CCRF-CEM leukemia 11.7% | MOLT-4 leukemia 16.7%
active: HT29 colon 5.46% | TK-10 renal 1.72% | A498 renal -16%

Clc1ccc2c(NCCNc3nc(N4CCCC4)nc4ccccc34)ccnc2c1
active: HCT-15 colon -34.5% | HT29 colon -27.2% | U251 CNS -44% | SK-MEL-5 melanoma -97.1% | UACC-62 melanoma -56.6% | LOX IMVI melanoma -85.7% | SK-MEL-28 melanoma -54.2% | SN12C renal 3.63% | UO-31 renal -72.3% | TK-10 renal -47.3% | ACHN renal -83% | CCRF-CEM leukemia 5.08% | MOLT-4 leukemia -5.18%
inactive: SNB-75 CNS 12.5% | SNB-19 CNS 25.1% | PC-3 prostate 21.9% | EKVX NSCLC 24.4%

COC(=O)[C@]12CC[C@@H](C)[C@H](C)[C@@H]1C1=CC[C@@H]3[C@@]4(C)C(c5cnco5)=C[C@@](C)(CO)C4=CC[C@@]3(C)[C@]1(C)CC2
inactive: HCT-15 colon 29.8% | HT29 colon 26.6% | SNB-75 CNS 77.1% | SNB-19 CNS 65.7% | U251 CNS 61.8% | PC-3 prostate 12.6% | SK-MEL-5 melanoma 47.2% | UACC-62 melanoma 65.3% | LOX IMVI melanoma 67.7% | SK-MEL-28 melanoma 66.7% | EKVX NSCLC 41.2% | SN12C renal 55.9% | UO-31 renal 44.1% | TK-10 renal 69.6% | ACHN renal 25.4% | CCRF-CEM leukemia 35.5% | MOLT-4 leukemia 10.1%

CCCC(=O)OCC1OC(n2cnc3c(=S)nc[nH]c32)C(OC(=O)CCC)C1OC(=O)CCC (configuration not stated)
inactive: HCT-15 colon 56.4% | HT29 colon 35.9% | SNB-75 CNS 52.9% | SNB-19 CNS 74.4% | U251 CNS 87.6% | PC-3 prostate 59.7% | SK-MEL-5 melanoma 38.6% | UACC-62 melanoma 13.7% | LOX IMVI melanoma 11.7% | SK-MEL-28 melanoma 98.2% | EKVX NSCLC 69.3% | SN12C renal 49.9% | UO-31 renal 32.6% | ACHN renal 41.5% | A498 renal 30.8% | CCRF-CEM leukemia 24.6% | MOLT-4 leukemia 18.6%
active: TK-10 renal 6.59%

O=C(c1ccccc1)C(c1ccccc1)N1CCOCC1 (configuration not stated)
inactive: HCT-15 colon 104% | HT29 colon 99.1% | SNB-75 CNS 100% | SNB-19 CNS 100% | U251 CNS 95.1% | PC-3 prostate 92.7% | SK-MEL-5 melanoma 102% | UACC-62 melanoma 105% | LOX IMVI melanoma 98.2% | SK-MEL-28 melanoma 105% | EKVX NSCLC 99% | SN12C renal 101% | UO-31 renal 86.9% | TK-10 renal 90% | ACHN renal 106% | A498 renal 111% | CCRF-CEM leukemia 91.2% | MOLT-4 leukemia 94.3%

C=CC(=O)Nc1cccc(Oc2nc(Nc3ccc(N4CCN(C)CC4)cc3)nc3ccsc23)c1
inactive: SNB-19 CNS 12.8% | EKVX NSCLC 16.4% | A498 renal 33.6%
active: HCT-15 colon -21.9% | HT29 colon -60% | SNB-75 CNS -81.1% | U251 CNS -84.7% | PC-3 prostate -44.5% | SK-MEL-5 melanoma -97.2% | UACC-62 melanoma -78.2% | LOX IMVI melanoma -85% | SK-MEL-28 melanoma -91.6% | SN12C renal -70.6% | UO-31 renal -89.6% | TK-10 renal -79% | ACHN renal -96.6% | CCRF-CEM leukemia 1.89% | MOLT-4 leukemia -37.7%

Nc1c(Cl)cccc1[N+](=O)[O-]
inactive: HCT-15 colon 104% | HT29 colon 111% | SNB-75 CNS 104% | SNB-19 CNS 103% | U251 CNS 103% | PC-3 prostate 98.4% | SK-MEL-5 melanoma 104% | UACC-62 melanoma 101% | LOX IMVI melanoma 103% | SK-MEL-28 melanoma 106% | EKVX NSCLC 104% | SN12C renal 103% | UO-31 renal 90.4% | TK-10 renal 125% | ACHN renal 104% | A498 renal 101% | CCRF-CEM leukemia 101% | MOLT-4 leukemia 99.6%

Cc1cc(C2(c3ccc(O)c(C)c3)OS(=O)(=O)c3ccccc32)ccc1O
inactive: HCT-15 colon 117% | HT29 colon 115% | SNB-75 CNS 91.6% | SNB-19 CNS 105% | U251 CNS 107% | PC-3 prostate 90.8% | SK-MEL-5 melanoma 103% | UACC-62 melanoma 107% | LOX IMVI melanoma 104% | SK-MEL-28 melanoma 113% | EKVX NSCLC 111% | SN12C renal 101% | UO-31 renal 64.7% | TK-10 renal 111% | CAKI-1 renal 97.6% | A498 renal 94.2% | CCRF-CEM leukemia 101% | MOLT-4 leukemia 91.1%

O=C1CSC(c2c(F)cccc2Cl)N1NC(=O)C(O)(c1ccccc1)c1ccccc1 (configuration not stated)
inactive: HCT-15 colon 102% | HT29 colon 95.9% | SNB-75 CNS 82.9% | SNB-19 CNS 98.4% | U251 CNS 95.7% | PC-3 prostate 95.5% | SK-MEL-5 melanoma 89.5% | UACC-62 melanoma 82.8% | LOX IMVI melanoma 94.2% | SK-MEL-28 melanoma 107% | EKVX NSCLC 95.2% | SN12C renal 93.8% | TK-10 renal 113% | ACHN renal 99.9% | CAKI-1 renal 93.3% | A498 renal 102% | CCRF-CEM leukemia 97% | MOLT-4 leukemia 74%
